From the emibetuzumab library of Makowski et al. (2022) come the findings set out here.

B1: VH:VL chains; a variant is named by its letters at X, in order (parent)
chain 1: QVQLVQSGAEVKKPGASVKVSCKASGYTFTDYXMHWVRQAPGQGLEWMGXVNPNXXXTTYNQKFEGRVTMTTDTSTSTAYMELRSLRSDDTAVYYCARXNXLDXWGQGTTVTVSS
chain 2: DIQMTQSPSSLSASVGDRVTITCSVSSSVSSIYLHWYQQKPGKAPKLLIYSTSNLASGVPSRFSGSGSGTDFTLTISSLQPEDFATYYCQVYSGYPLTFGGGTKVEIK

This is one part of the list. How many sequences the whole screen found active is unknown.

The variants in the experiment derive from B1. The experiment can be described thus: yeast display scFab, FACS + sequencing. The settings on record: with MET. In a few lines:
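Two magnetic rounds on Protein A beads coated with HGFR-Fc, followed by FACS, were used to enrich a yeast surface scFab library mutated in the heavy-chain CDRs. FACS gated the top 50% antigen-positive cells after 3 h labelling at room temperature with 1 nM HGFR-Fc and anti-Myc in PBSB plus 1% milk. Binding to the antigen was scored positive when a sequence occurred in both antigen-positive samples from deep sequencing and negative when it occurred only in the input.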
On to DTTGSAVV, for which the antigen binding call is “no binding”.
Turning to FTGTSDLY, the antigen binding call is listed as “no binding”.
On to FRGRDYGS, for which the antigen binding call was “no binding”.
For the variant FRGRDFGS, the antigen binding call was “no binding”.
For FEATASWS, the antigen binding call is reported as “no binding”.
With FRGRDSWS, the antigen binding call was “binds”.
Under FRGRGAWS stands “binds”; under FRGRGSVS, “binds”.
With FRGRGSWS, the antigen binding call is on record as “binds”.
Turning to AGGGNDGA, the antigen binding call is recorded as “no binding”.
As to VTGGDDWY, the antigen binding call is on record as “no binding”.
As to AARADAVV, the antigen binding call was “no binding”.
As to FRGRGDLS, the antigen binding call is “no binding”.
For FRGRGAAS, the antigen binding call is on record as “binds”.
With FRGRGFLS, the antigen binding call is reported as “no binding”.
FRGRGALS: the antigen binding call was “binds”.
On to FRGRGSLS, for which the antigen binding call is “binds”.
Consider FRGRGAGS, for which the antigen binding call is recorded as “binds”.
SGKKSSGV: the antigen binding call is recorded as “no binding”.
In the case of VEGTSAVF, the antigen binding call is on record as “no binding”.
In the case of FRGRASLS it was “binds”; in that of YRRRGAGY, “binds”.
For the variant YRRRGDGY, the antigen binding call is “binds”.
In the case of DRERGDGY it was “no binding”.
For YAAKSDGY, the antigen binding call is on record as “no binding”.
Consider YRRRGFGY, for which the antigen binding call is given as “binds”.
Turning to YRRRGVGY, the antigen binding call is “binds”.
For the variant FAAAGFVA, the antigen binding call is on record as “no binding”.
In the case of VKREAVGV it was “no binding”.
As to YRRRGSGY, the antigen binding call is “binds”.
Take YRRRGFGS: the antigen binding call was “binds”.
VREGDYLS: the antigen binding call was “no binding”.
In the case of YAREAALS, the antigen binding call is recorded as “no binding”.
For the variant YRTRGALS, the antigen binding call is “binds”.
Regarding SRTRGFGS, the antigen binding call is “no binding”.
Consider VRTRGALS, for which the antigen binding call was “binds”.
As to YRTGAALS, the antigen binding call was “binds”.
As for DREEGAGS, the antigen binding call was “no binding”.
Take DAEESDGA: the antigen binding call is reported as “no binding”.
For DGTKSYGV, the antigen binding call was “no binding”.
In the case of VTGGDDWV it was “no binding”; in that of FKTKSDAV, “no binding”.
As to FKTGGAAV, the antigen binding call is recorded as “binds”.
On to DKTGDAAV, for which the antigen binding call is “no binding”.
As for FKTESAAV, the antigen binding call was “binds”.
In the case of YTTGGAAV it was “no binding”; in that of FAEGAAAV, “no binding”.
Regarding AKTKSDVA, the antigen binding call is recorded as “no binding”.
With DATGGDVY, the antigen binding call is reported as “no binding”.
As to VAEKGDWY, the antigen binding call was “no binding”.
As to FRTGDSVD, the antigen binding call is reported as “binds”.
For the variant FATTDSVD, the antigen binding call is “no binding”.
For the variant FRTGDSWD, the antigen binding call is reported as “binds”.
Regarding FGKEDSVD, the antigen binding call is listed as “no binding”.
Take YARADDVA: the antigen binding call was “no binding”.
For the variant VKAGDAWS, the antigen binding call is on record as “no binding”.
On to VKAGDSSS, for which the antigen binding call was “binds”.
Consider YRAGDSSS, for which the antigen binding call is “binds”.
Under FGAKGSSS stands “no binding”; under YRRKGSSS, “binds”.
With VEAGDSSS, the antigen binding call is listed as “no binding”.
Under YRAKGSSS stands “binds”; under SEGTSAVF, “no binding”; under DTKAASSS, “no binding”.
On to DKERGDLV, for which the antigen binding call was “no binding”.
Regarding DTRTAYGF, the antigen binding call is reported as “no binding”.
For YRAEGSSS, the antigen binding call is given as “binds”.
On to YRAKSSSS, for which the antigen binding call is “binds”.
With VKGRADVF, the antigen binding call is on record as “no binding”.
As to YRGGDSAY, the antigen binding call was “binds”.
As to DRGGDDVY, the antigen binding call is recorded as “no binding”.
With DRGGDDWY, the antigen binding call was “no binding”.
Under YRGGDSSY stands “binds”.
As to YAGGDFAY, the antigen binding call is recorded as “no binding”.
Take YRGGDDLY: the antigen binding call is “no binding”.
YRAGGSSY: the antigen binding call is recorded as “binds”.
Take DREEGSSY: the antigen binding call was “no binding”.
As to ARGKASSY, the antigen binding call is given as “no binding”.
Turning to DRREGYGA, the antigen binding call is reported as “no binding”.
Regarding DTTRDDSD, the antigen binding call is given as “no binding”.
As for VTTKSDWV, the antigen binding call was “no binding”.
Take AGKGGFAY: the antigen binding call is on record as “no binding”.
On to VEARNDWA chain 1 M81I, for which the antigen binding call is listed as “no binding”.
On to YRRGGAWD, for which the antigen binding call is “binds”.
For the variant YETKGDWD, the antigen binding call was “no binding”.
Consider VETKGDWD, for which the antigen binding call is recorded as “no binding”.
On to FRRGGAWD, for which the antigen binding call is “binds”.
AETKGDWD: the antigen binding call is given as “binds”.
On to YRRRGAWD, for which the antigen binding call was “binds”.
In the case of DTEGGSAS it was “no binding”; in that of DEGGTAVV, “no binding”.
As to DGARNAAA, the antigen binding call is “no binding”.
Take DEGGTAGV: the antigen binding call is “no binding”.
Turning to DEGGTDLD, the antigen binding call was “no binding”.
DATEDDSA: the antigen binding call is given as “no binding”.
On to YTRGADWY, for which the antigen binding call is on record as “no binding”.
In the case of YRRRGDWY it was “binds”; in that of YRRRGDWD, “binds”; in that of YTKRGDWD, “no binding”.
As for FRRRGDWY, the antigen binding call is recorded as “no binding”.
For YRGKGSWS, the antigen binding call was “binds”.
Turning to YRGKGAWS, the antigen binding call is recorded as “binds”.
For the variant DEEASSWA, the antigen binding call was “no binding”.
For the variant DTGTGDVA, the antigen binding call was “no binding”.
Turning to VTAGDDVA, the antigen binding call is “no binding”.
In the case of VRRGDSVA it was “binds”; in that of VRAGGSVA, “binds”.
Turning to VRRGDFWA, the antigen binding call is “no binding”.
Under VRAGDSVA stands “binds”.
In the case of VEAGDDGA it was “no binding”; in that of VKRGDDVA, “no binding”; in that of VRARGVVA, “no binding”.
Under VRAGDDGA stands “no binding”.
With VEAGDAVA, the antigen binding call is listed as “no binding”.
Regarding VRATGSVY, the antigen binding call was “no binding”.
Consider VRAGDAGA, for which the antigen binding call was “binds”.
Under VGGRADGF stands “no binding”; under SKTKSDGA, “no binding”; under DAGGAAGD, “no binding”.
With ATTKSAVA, the antigen binding call is “no binding”.
Consider FRAEGSVA, for which the antigen binding call was “binds”.
As for VRRASSVA, the antigen binding call is “binds”.
Take YKAGDSVA: the antigen binding call was “binds”.
As to VRAEGSVA, the antigen binding call was “binds”.
VKAGDDVA: the antigen binding call is on record as “no binding”.
Under VTRGADAV stands “no binding”.
As for SGAGDYSD, the antigen binding call is listed as “no binding”.
As to VEAGDSSA, the antigen binding call is recorded as “no binding”.
Under VTGGDSSA stands “no binding”; under VRAGGFGA, “binds”; under VAEKGFGA, “no binding”.
On to VRAGDSSA, for which the antigen binding call is recorded as “binds”.
In the case of VRGTGFGA, the antigen binding call is listed as “no binding”.
On to VKTGGDVF, for which the antigen binding call is given as “no binding”.
Regarding VAGAGAGA, the antigen binding call was “no binding”.
In the case of YRGAGAGA, the antigen binding call is on record as “binds”.
YRGAGAAA: the antigen binding call is given as “binds”.
With YRGASAAA, the antigen binding call is “binds”.
For YRGAGYAA, the antigen binding call was “no binding”.
In the case of AGGGNDVV it was “no binding”; in that of FKKGSSLD, “binds”; in that of FKARDSGD, “no binding”.
Regarding FKRRSSGD, the antigen binding call is on record as “binds”.
As to FKRRSFGS, the antigen binding call is on record as “no binding”.
Under FKKGSSGV stands “binds”; under FKEGNSLD, “no binding”; under FKRGSSLD, “binds”.
Consider FEERNSLD, for which the antigen binding call was “no binding”.
For the variant SEGADAGD, the antigen binding call is on record as “no binding”.
On to SEGGDAWV, for which the antigen binding call is reported as “no binding”.
FKKGSSWD: the antigen binding call is recorded as “binds”.
Turning to FKKGSVGD, the antigen binding call is given as “no binding”.
Consider FKKEGYGD, for which the antigen binding call is “no binding”.
As to FKKGSSGD, the antigen binding call is reported as “binds”.
In the case of VGGGNDLA chain 1 R87K, the antigen binding call is on record as “no binding”.
As to FRAGSAWS, the antigen binding call is recorded as “binds”.
With FRAGGAWS, the antigen binding call is “binds”.
In the case of DAAKNDAV it was “no binding”; in that of DGGKNDGV, “no binding”; in that of VEGGADVF, “no binding”.
In the case of DTGGGDLA, the antigen binding call was “no binding”.
In the case of YKRGSSVS it was “binds”; in that of YARAGSVS, “no binding”.
In the case of VEEEGSVS, the antigen binding call is given as “no binding”.
As to YRRGGSVS, the antigen binding call is “binds”.
For the variant YRRGSSVS, the antigen binding call is on record as “binds”.
Turning to VRRGSSVS, the antigen binding call is “binds”.
Consider DTGTGDGV, for which the antigen binding call was “no binding”.
In the case of YRRGGAVS it was “binds”; in that of DTKAAAVV, “no binding”.
Under DRAGDYLY stands “no binding”; under DRAGDSLV, “binds”; under VRAGDYLV, “no binding”.
Take DRAGDDWV: the antigen binding call is “no binding”.
Take SRAGDYLV: the antigen binding call is given as “no binding”.
In the case of DRAGDYLV it was “binds”.
For FRAGDYLV, the antigen binding call is given as “binds”.
As for DRRGDSLV, the antigen binding call is recorded as “no binding”.
In the case of ARAGDYLV it was “no binding”; in that of SAREGDWV, “no binding”; in that of SAARDAVA, “no binding”.
For FAGGGDVY, the antigen binding call is reported as “no binding”.
Turning to VRTEDDVF, the antigen binding call is “no binding”.
Take FRGRGFSV: the antigen binding call was “no binding”.
As to FRGRGSSD, the antigen binding call is on record as “binds”.
For FRGGASSD, the antigen binding call is “binds”.
In the case of FKGKSSSD it was “no binding”; in that of FRGRGASV, “binds”.
With FRGRGAWD, the antigen binding call is “binds”.
In the case of FKGTDSSD, the antigen binding call is “no binding”.
For DAKEGDVV, the antigen binding call is given as “no binding”.
For the variant VEGGGAGV, the antigen binding call is given as “no binding”.
On to DAGGADGV, for which the antigen binding call is reported as “no binding”.
For the variant FRKGDASD, the antigen binding call is recorded as “no binding”.
Turning to FAGRGYSD, the antigen binding call was “no binding”.
Regarding FRGRGASD, the antigen binding call is listed as “binds”.
As to DGGKNAVA, the antigen binding call is given as “no binding”.
VAGTGASD: the antigen binding call is on record as “no binding”.
On to FRGRSSLA, for which the antigen binding call is “binds”.
Consider FRTRSSLA, for which the antigen binding call is listed as “binds”.
VEGEDAGA: the antigen binding call is “no binding”.
For FRRGSSGA, the antigen binding call is given as “binds”.
Under YRRGGSGA stands “binds”; under YRRGSSGA, “binds”.
In the case of YTRGGSGA it was “no binding”; in that of DAKEGSSA, “no binding”.
Take DGGKNDVV: the antigen binding call is reported as “no binding”.
For VEGTSAGD, the antigen binding call is “no binding”.
On to FRTRGAAA, for which the antigen binding call is “binds”.
For YRTRSAAA, the antigen binding call is given as “binds”.
Under FTTRGAVA stands “no binding”; under VRTRGDGA, “no binding”.
Under FRTRDAAA stands “binds”; under FRTRGVGA, “no binding”; under YRTRGAGA, “binds”.
Turning to FRGRDYAA, the antigen binding call is recorded as “no binding”.
In the case of YTTRGAGA, the antigen binding call is reported as “no binding”.
